From PubChem BioAssay
Active and inactive are the calls of the source.

Experiments:
[1] = system: PRMT1 (protein arginine N-methyltransferase 1); experiment: small molecules binding arginine methyltransferase PRMT1 – biochemical, small-molecule microarray, 635 nm fluorescence, primary screen (AID 1088); settings: higher = more signal;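 note: binding of Prmt1 protein to compounds spotted on small-molecule microarray slides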
[2] = growth effects on S. cerevisiae YJM789 – YJM789 clinical isolate, OD600, 24 h, basal, primary screen (AID 1089); settings: higher = more signal, called active from +8 up or from −8 down;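 note: growth of clinical yeast isolate S. cerevisiae YJM 789 seeded 1000 cells per well; test concentration not given here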
[3] = S. pombe growth modifiers, basal conditions – strain 972, OD600, 24 h, no modulator, primary screen (AID 1090);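 note: basal condition with compound alone and no growth modifier present; test concentration not given here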; settings: S. pombe 972 growth, higher = more signal, called active from +8 up or from −8 down
[4] = budding yeast growth modifiers under rapamycin – strain BY4716, OD600, 96 h, primary screen (AID 1091); note: test concentration not given here; settings: S. cerevisiae BY4716 + rapamycin, higher = more signal, called active from +8 up or from −8 down
[5] = target: Torsin-1A-interacting protein 2 (Homo sapiens) (UniProt Q8NFQ8); experiment: small molecules binding lysate-expressed LULL1 – cell lysate, human LULL1 lysate, 635/667 nm fluorescence, primary screen (AID 1092); settings: small-molecule microarray, hLULL1 lysate binding, 635 nm fluorescence; higher = more signal;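 note: probe is lysate of COS7 cells overexpressing human LULL1; score merges per-feature 667 nm fluorescence with signal-to-noise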
[6] = optical density change of DRC41 E. coli – strain DRC41, OD650, 24 h, E. coli filamentation project, primary screen (AID 1093);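 note: MC1000 strain lacking acrAB efflux and sulA so SOS filamentation is blocked; test concentration not given here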; settings: E. coli DRC41 growth, higher = more signal, called active from +8 up or from −8 down
[7] = probe aLefty2 binding to arrayed compounds – biochemical, biotinylated probe, 635/667 nm fluorescence, primary screen (AID 1094); settings: small-molecule microarray, higher = more signal;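 note: score merges spot fluorescence near 667 nm with spot signal-to-noise ratio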
[8] = system: Noggin (protein binding on small-molecule microarray); experiment: small molecules binding Noggin protein – biochemical, 635/667 nm fluorescence, primary screen (AID 1095); settings: 635 nm fluorescence, higher = more signal;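 note: score merges 667 nm feature fluorescence with signal to noise over triplicate slides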
[9] = target: Neurogenic locus notch homolog protein 3 (Homo sapiens) (UniProt Q9UM47); experiment: small molecules binding NOTCH3 protein – biochemical, 635/667 nm fluorescence, primary screen (AID 1096); settings: small-molecule microarray, 635 nm fluorescence, higher = more signal
[10] = probe aEGFR binding to arrayed compounds – biochemical, biotinylated probe, 635/667 nm fluorescence, primary screen (AID 1097); settings: small-molecule microarray, higher = more signal;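 note: probe is a biotinylated anti-EGFR antibody binding compounds printed on slides; score combines fluorescence near 667 nm and signal to noise of each spot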
[11] = system: Plasmodium falciparum Sir2 (PF13_0152, Sir2A); experiment: Plasmodium falciparum Sir2A binding compounds – biochemical, small-molecule microarray, 635 nm fluorescence, primary screen (AID 1098); settings: fluorescence 635 nm, higher = more signal;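 note: score merges spot fluorescence intensity with its signal-to-noise ratio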
[12] = probe aDKK1 binding to arrayed compounds – biochemical, biotinylated probe, 635/667 nm fluorescence, primary screen (AID 1099); settings: small-molecule microarray, higher = more signal;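 note: score merges 667nm spot fluorescence with signal to noise across triplicate slides; reference of the scale not given here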
[13] = probe aCHRDL2 binding to arrayed compounds – biochemical, biotinylated probe, 635/667 nm fluorescence, primary screen (AID 1100); settings: small-molecule microarray, higher = more signal
[14] = change in splice reporter luminescence, either direction, cell-based, HEK293, spliceosome inhibition project, primary screen (AID 1101); settings: HEK293 splicing luciferase reporter, 24 h, higher = more signal, called active from +8 up or from −8 down;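 note: HEK293 cells carrying a splicing-competent luciferase reporter gene; test concentration not given here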
[15] = target: Fibroblast growth factor 10 (Homo sapiens) (UniProt O15520); experiment: compounds binding fibroblast growth factor 10 – biochemical, small-molecule microarray, 635 nm fluorescence, primary screen (AID 1102); settings: FGF10 binding, fluorescence 635 nm, higher = more signal
[16] = system: glycogen synthase kinase-3 (GSK3A per assay name; protocol says GSK3B); experiment: compounds binding glycogen synthase kinase-3 – biochemical, small-molecule microarray, 635 nm fluorescence, GSK3A, primary screen (AID 1103); settings: fluorescence 635 nm, higher = more signal; note: the record names both GSK3A and GSK3B
[17] = target: Epidermal growth factor receptor (Homo sapiens) (UniProt P00533); experiment: compounds binding epidermal growth factor receptor – biochemical, small-molecule microarray, 635 nm fluorescence, primary screen (AID 1104); settings: EGFR binding, higher = more signal;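 note: score merges 667 nm emission intensity with spot signal to noise over triplicate slides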
[18] = target: Follistatin-related protein 3 (Homo sapiens) (UniProt O95633); experiment: compounds binding follistatin-related protein 3 – biochemical, small-molecule microarray, 635 nm fluorescence, primary screen (AID 1105); settings: FSTL3 binding, higher = more signal;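 note: score merges emission near 667 nm and signal to noise per printed spot across three slides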
[19] = target: Dickkopf-related protein 1 (Homo sapiens) (UniProt O94907); experiment: small molecules binding DKK1 protein – biochemical, small-molecule microarray, 635 nm fluorescence scan, primary screen (AID 1106); settings: higher = more signal;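 note: score merges emission near 667 nm with signal to noise over three replicate slides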
[20] = system: Inhibin beta A chain (activin A); experiment: small molecules binding activin A – biochemical, small-molecule microarray, 635 nm fluorescence scan, primary screen (AID 1107); settings: INHBA, higher = more signal;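 note: mouse activin A protein probed at 4.33 µg/mL on printed slides; score merges bound-protein fluorescence near 667 nm with spot signal-to-noise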

Chain of Dickkopf-related protein 1 (Homo sapiens) (O94907 whole entry, looked up): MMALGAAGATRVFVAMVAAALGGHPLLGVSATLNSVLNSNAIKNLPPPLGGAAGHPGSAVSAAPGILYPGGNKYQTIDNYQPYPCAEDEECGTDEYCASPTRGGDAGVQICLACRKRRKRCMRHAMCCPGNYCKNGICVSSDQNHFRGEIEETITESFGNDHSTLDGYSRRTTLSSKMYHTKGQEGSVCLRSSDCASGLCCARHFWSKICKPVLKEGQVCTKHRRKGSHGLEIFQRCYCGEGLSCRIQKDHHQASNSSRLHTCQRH
Chain of Epidermal growth factor receptor (Homo sapiens) (P00533 whole entry, looked up): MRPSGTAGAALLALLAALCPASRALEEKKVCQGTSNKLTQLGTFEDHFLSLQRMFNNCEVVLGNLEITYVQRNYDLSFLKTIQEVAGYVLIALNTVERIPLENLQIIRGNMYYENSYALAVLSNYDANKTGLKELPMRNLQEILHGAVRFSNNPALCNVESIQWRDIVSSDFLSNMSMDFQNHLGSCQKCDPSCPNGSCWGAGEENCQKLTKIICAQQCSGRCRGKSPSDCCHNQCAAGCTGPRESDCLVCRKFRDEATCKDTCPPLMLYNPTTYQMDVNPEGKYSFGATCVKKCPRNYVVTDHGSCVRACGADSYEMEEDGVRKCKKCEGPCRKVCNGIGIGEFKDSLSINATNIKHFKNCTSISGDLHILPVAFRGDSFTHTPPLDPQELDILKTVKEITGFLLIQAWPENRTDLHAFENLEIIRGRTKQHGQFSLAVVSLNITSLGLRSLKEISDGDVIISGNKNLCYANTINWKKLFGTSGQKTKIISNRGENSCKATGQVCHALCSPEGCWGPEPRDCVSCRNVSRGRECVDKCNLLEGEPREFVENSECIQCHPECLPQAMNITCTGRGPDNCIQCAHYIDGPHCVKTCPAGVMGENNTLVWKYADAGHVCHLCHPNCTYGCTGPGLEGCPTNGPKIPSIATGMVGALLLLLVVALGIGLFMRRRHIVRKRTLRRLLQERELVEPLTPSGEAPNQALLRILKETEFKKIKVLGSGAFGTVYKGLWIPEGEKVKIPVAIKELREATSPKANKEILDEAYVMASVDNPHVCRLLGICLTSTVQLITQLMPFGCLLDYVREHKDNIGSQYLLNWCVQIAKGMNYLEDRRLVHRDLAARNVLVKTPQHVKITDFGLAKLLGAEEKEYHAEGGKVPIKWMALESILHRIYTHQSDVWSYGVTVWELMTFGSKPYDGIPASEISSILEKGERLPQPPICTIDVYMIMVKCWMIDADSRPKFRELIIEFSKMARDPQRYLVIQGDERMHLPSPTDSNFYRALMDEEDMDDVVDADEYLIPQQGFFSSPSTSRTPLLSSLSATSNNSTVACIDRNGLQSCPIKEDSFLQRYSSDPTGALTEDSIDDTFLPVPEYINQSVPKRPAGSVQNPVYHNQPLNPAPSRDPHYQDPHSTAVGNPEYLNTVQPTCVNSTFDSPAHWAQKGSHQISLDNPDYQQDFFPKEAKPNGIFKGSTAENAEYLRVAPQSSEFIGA
Chain of Fibroblast growth factor 10 (Homo sapiens) (O15520 whole entry, looked up): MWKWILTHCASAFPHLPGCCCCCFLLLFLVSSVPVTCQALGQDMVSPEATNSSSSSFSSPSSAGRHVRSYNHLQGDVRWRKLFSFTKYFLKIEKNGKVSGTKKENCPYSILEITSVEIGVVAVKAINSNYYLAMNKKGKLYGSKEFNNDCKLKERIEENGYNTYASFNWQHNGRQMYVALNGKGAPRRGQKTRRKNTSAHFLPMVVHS
Chain of Follistatin-related protein 3 (Homo sapiens) (O95633 whole entry, looked up): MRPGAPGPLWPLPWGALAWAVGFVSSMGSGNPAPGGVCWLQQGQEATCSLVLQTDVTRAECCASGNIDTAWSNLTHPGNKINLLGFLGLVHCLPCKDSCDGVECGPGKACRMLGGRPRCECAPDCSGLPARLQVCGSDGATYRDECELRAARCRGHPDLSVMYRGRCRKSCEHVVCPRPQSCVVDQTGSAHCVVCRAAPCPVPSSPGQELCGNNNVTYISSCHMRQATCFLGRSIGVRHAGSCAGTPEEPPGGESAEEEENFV
Chain of Neurogenic locus notch homolog protein 3 (Homo sapiens) (Q9UM47 whole entry, looked up): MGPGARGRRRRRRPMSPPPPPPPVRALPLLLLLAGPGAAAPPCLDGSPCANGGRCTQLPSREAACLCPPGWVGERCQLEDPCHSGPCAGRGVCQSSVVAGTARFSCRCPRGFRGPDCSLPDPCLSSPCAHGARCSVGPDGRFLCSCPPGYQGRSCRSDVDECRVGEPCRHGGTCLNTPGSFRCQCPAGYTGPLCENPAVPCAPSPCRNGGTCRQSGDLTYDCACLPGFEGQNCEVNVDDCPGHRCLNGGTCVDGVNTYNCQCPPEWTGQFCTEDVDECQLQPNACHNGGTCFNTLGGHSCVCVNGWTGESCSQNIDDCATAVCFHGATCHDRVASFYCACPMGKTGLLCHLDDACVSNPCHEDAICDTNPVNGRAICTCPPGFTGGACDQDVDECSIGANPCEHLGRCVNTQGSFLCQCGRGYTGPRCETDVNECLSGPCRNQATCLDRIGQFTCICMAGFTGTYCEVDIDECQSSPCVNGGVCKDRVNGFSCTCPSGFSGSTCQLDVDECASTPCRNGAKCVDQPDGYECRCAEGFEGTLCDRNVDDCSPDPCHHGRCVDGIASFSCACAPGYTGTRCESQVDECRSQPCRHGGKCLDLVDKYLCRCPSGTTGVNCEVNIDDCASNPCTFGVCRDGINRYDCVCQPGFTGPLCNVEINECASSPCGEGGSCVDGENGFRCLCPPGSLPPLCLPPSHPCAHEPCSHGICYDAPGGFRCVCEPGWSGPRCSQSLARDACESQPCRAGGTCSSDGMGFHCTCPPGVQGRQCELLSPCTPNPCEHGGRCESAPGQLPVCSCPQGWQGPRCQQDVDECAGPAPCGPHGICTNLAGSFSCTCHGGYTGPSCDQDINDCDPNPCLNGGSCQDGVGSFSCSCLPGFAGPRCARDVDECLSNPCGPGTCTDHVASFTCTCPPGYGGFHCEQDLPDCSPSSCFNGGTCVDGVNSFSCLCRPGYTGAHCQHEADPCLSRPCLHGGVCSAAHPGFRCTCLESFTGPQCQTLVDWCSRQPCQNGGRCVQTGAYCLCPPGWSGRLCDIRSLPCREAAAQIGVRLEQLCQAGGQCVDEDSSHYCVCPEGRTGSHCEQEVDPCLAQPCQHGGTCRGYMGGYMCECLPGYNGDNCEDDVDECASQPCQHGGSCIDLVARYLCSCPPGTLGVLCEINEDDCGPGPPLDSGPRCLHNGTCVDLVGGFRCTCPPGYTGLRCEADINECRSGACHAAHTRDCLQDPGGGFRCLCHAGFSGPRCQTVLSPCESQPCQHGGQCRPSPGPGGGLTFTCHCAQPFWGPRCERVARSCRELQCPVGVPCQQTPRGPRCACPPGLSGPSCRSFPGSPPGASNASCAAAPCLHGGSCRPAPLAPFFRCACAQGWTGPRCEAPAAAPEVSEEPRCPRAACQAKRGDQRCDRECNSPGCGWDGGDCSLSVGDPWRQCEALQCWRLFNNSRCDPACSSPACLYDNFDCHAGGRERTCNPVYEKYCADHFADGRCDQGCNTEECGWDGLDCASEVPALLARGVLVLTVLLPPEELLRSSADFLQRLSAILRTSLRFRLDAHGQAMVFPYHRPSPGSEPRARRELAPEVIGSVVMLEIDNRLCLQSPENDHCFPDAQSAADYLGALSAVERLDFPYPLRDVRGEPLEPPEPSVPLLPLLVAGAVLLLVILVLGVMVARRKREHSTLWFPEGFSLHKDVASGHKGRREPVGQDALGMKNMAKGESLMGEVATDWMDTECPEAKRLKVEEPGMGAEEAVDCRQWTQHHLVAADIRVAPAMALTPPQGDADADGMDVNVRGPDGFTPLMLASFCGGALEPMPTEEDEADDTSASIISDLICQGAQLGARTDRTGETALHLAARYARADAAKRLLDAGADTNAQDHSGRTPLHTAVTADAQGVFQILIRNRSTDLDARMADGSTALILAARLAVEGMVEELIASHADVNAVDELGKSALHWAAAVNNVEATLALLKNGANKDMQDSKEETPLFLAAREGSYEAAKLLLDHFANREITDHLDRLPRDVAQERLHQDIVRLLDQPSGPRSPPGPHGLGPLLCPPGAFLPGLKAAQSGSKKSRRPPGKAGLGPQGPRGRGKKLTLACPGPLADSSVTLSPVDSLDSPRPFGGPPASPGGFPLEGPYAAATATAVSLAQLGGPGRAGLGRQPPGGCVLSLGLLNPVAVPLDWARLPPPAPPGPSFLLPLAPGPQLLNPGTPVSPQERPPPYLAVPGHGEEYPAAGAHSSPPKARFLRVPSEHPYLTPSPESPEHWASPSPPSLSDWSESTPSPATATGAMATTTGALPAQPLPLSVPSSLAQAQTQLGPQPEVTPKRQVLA
Chain of Torsin-1A-interacting protein 2 (Homo sapiens) (Q8NFQ8 whole entry, looked up): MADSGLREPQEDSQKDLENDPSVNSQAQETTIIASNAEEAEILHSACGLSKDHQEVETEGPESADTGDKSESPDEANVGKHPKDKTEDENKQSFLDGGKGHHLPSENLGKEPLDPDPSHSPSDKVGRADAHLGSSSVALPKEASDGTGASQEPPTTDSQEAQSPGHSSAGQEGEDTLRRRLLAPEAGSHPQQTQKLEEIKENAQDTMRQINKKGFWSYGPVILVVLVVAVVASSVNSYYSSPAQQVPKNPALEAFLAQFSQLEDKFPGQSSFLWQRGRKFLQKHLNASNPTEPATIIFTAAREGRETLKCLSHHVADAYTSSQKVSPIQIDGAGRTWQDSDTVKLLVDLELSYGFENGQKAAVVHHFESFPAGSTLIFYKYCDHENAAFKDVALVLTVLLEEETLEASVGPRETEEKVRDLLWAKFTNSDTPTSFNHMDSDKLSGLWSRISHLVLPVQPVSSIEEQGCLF

Compound | composite z-score [1] | z-score [2] | z-score [3] | z-score [4] | composite z-score [5] | z-score [6] | composite z-score [7] | composite z-score [8] | composite z-score [9] | composite z-score [10] | composite z-score [11] | composite z-score [12] | composite z-score [13] | z-score [14] | composite z-score [15] | composite z-score [16] | composite z-score [17] | composite z-score [18] | composite z-score [19] | composite z-score [20]
CN1C(=O)C2C=CC(C(O)c3cc(C(F)(F)F)cc(C(F)(F)F)c3)N(Nc3ccccc3)C2C1=O (stereo not given) | 0.237 | -0.506 (inactive) | -0.714 (inactive) | -0.785 (inactive) | 3.85 | -0.565 (inactive) | -0.194 | 0.325 | 0.377 | -0.155 | 0.395 | -0.224 | 0.0811 | 1.37 (inactive) | 0.0307 | -0.107 | -0.0397 | -0.247 | -0.887 | 0.0638
CN1C(=O)C2C(C1=O)C1C=C(CCCO)C2C(C2CC2)N1Cc1cc2c(cc1Br)OCO2 (stereo not given) | 0.84 | -3.43 (inactive) | -1.03 (inactive) | -0.932 (inactive) | 2.82 | 0.307 (inactive) | 0.183 | 0.304 | 0.699 | 0.0185 | 0.553 | -0.272 | 0.288 | -0.0854 (inactive) | 0.357 | 0.963 | -0.0564 | -0.0617 | 0.107 | 1.36
COc1cc(NN2C(C(O)c3cc(OC)c(OC)c(OC)c3)C=CC3C(=O)N(c4ccccc4)C(=O)C32)cc(OC)c1OC (stereo not given) | 1.51 | 0.613 (inactive) | 0.712 (inactive) | 0.219 (inactive) | 2.93 | -1.94 (inactive) | 0.688 | 1.34 | 1.02 | 0.139 | 0.815 | 0.981 | 0.561 | 0.269 (inactive) | 1.26 | 1.3 | 0.165 | 1.1 | 0.101 | 0.759
C[C@]1(C(=O)NCC(F)(F)F)c2ccccc2C(=O)N(Cc2ccccc2)[C@H]1c1ccc(CO)cc1 | -0.604 | 0.724 (inactive) | 0.645 (inactive) | -0.0993 (inactive) | 1.57 | 0.855 (inactive) | -0.0478 | -1.45 | -1.21 | -0.162 | 0.905 | -0.0306 | 0.543 | 0.0226 (inactive) | -1.63 | -1.8 | -1.3 | -1.47 | -1.71 | -0.264
COC(=O)c1c2oc(c1C(=O)OC)C(=O)N1CCC[C@H]1Cn1nncc1CN(Cc1ccccc1)C(=O)N[C@H](CO)CC2 | 0.97 | 0.955 (inactive) | -0.086 (inactive) | 0.613 (inactive) | 0.983 | 1.24 (inactive) | -0.116 | 0.743 | 0.2 | 0.471 | 0.614 | -0.304 | -0.0048 | 0.733 (inactive) | 0.627 | -0.103 | 0.327 | -0.0361 | -0.113 | 0.309
[N-]=[N+]=NCc1ccccc1[C@H]1OC(c2ccc(OCCCO)cc2)=N[C@@]1(Cc1ccccc1)C(=O)NCCN1CCOCC1 | 1.53 | -1.07 (inactive) | -0.864 (inactive) | -0.31 (inactive) | 3.34 | 1.12 (inactive) | 0.443 | 0.52 | 1.09 | -0.0329 | 1.23 | -0.378 | 0.75 | -1.06 (inactive) | 1.43 | 1.21 | 0.446 | 1.07 | 0.0815 | 0.768
C=C(COC)C(=O)CC[C@@H](OC(=O)c1cccnc1)c1ccccc1OCCO | 0.409 | -0.587 (inactive) | -1.7 (inactive) | -0.369 (inactive) | -0.135 | 0.0506 (inactive) | 0.0789 | 0.879 | -0.302 | -0.0828 | 1.4 | 0.403 | 0.647 | 0.591 (inactive) | 0.694 | -0.0625 | -0.333 | 0.529 | 0.18 | 1.51
COC(=O)[C@@]1(Cc2ccc(F)cc2)[C@H]2c3cc(C(=O)N4CCCC4)n(C)c3C[C@H]2CN1C(=O)c1ccccc1 | 0.579 | -0.42 (inactive) | 0.252 (inactive) | -0.658 (inactive) | 3.25 | 0.508 (inactive) | 0.744 | -0.662 | 0.405 | -0.0259 | 1.24 | 0.874 | 1.22 | -2.19 (inactive) | 0.549 | 0.128 | -0.372 | -0.296 | -0.856 | 1.21
O=C1N[C@@H](Cc2ccccc2)C(=O)N2[C@@H]1C[C@@H](C(=O)O)[C@H]2c1ccc(O)cc1 | 1.19 | -0.0447 (inactive) | -0.701 (inactive) | -0.54 (inactive) | 2.41 | 1.54 (inactive) | 0.391 | 1.5 | 1.11 | 0.335 | 1.31 | 0.731 | 0.707 | -0.485 (inactive) | 0.727 | 0.86 | 0.315 | 1.45 | 1.63 | 0.853
COC(=O)[C@@]1(Cc2ccc(OC)cc2)[C@H]2c3cc(C(=O)N4CCCC4)n(Cc4ccc(OC(F)(F)F)cc4)c3C[C@H]2CN1C(=O)c1ccccc1 | -1.02 | 0.59 (inactive) | 1.74 (inactive) | 3.21 (inactive) | 0.0202 | -0.376 (inactive) | 0.412 | -0.442 | 0.75 | 0.343 | 0.858 | 1.15 | 1.1 | -0.886 (inactive) | 0.717 | -0.5 | -0.0407 | 0.598 | -0.414 | 0.891
